A number with no mark means an inactive call. Results filed as inconclusive are left out. Entries that show only a call come without a potency. Active and inactive are the calls of the source. Unless noted, the call rests on the fitted dose curve; in most records, active means well fitted curve in the direction sought with a large enough effect in the repeat runs; inconclusive means weak or mixed curves; inactive means no such curve, though single readings can be large; an effect the other way counts as inactive or inconclusive.
Key:
[1] = qHTS assay to identify small molecule antagonists of the sonic hedgehog signaling (Shh) pathway - cell viability counter screen (AID 1259367); further: nearly all actives have a fitted effect of over 55% in size
Summary of the method: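 CellTiter-Fluor signal in conditioned medium-stimulated 3T3 Gli1-Luc cells, 23 hr compound exposure, 37C.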

[2] = qHTS assay to identify small molecule agonists of the sonic hedgehog signaling (Shh) pathway (AID 1259368; calls by dose curve;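 further: NIH/3T3-derived 3T3Gli1-Luc cells carrying a stable Gli1-driven firefly luciferase reporter; series mostly up to about 92 µM; nearly all actives have a fitted effect of over 15% in size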)
Summary of the method: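 Luminescence was read after 30 min at room temperature with luciferase reagent. Before that, 3T3Gli1-Luc cells (NIH/3T3 clone, stable Gli1-Luc reporter; 2,000/well) were exposed to compounds for 24 hr at 37C, 5% CO2, compounds being added 4 hr post-plating.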

[3] = target: Estrogen receptor beta (Homo sapiens) (UniProt Q92731); assay: qHTS assay to identify small molecule agonists of the estrogen receptor beta (ER-beta) signaling pathway (AID 1259377; active means well fitted activation curve with a large enough effect in the signal ratio in the repeat runs, not every such curve was filed as active; the % refers to the signal ratio)
Sequence of Estrogen receptor beta (Homo sapiens) (Q92731 whole entry, looked up): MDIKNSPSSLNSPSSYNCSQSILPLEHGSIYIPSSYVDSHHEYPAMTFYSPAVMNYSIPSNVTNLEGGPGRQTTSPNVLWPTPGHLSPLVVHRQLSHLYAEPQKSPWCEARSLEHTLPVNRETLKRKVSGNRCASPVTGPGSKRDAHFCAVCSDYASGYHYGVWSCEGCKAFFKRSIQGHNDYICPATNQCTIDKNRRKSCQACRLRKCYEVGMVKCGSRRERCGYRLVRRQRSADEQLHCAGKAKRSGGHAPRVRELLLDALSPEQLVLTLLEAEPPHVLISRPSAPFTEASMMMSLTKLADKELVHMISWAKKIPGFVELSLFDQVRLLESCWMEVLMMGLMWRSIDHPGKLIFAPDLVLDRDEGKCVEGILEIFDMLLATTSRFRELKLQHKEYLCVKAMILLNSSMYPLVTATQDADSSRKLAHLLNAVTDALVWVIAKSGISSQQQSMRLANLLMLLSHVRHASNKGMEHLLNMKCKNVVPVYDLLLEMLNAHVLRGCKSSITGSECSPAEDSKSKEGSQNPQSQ
Summary of the method: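 Screening used GripTite ER-beta-UAS-bla cells held in 2% charcoal-stripped FBS medium. After overnight (16 hr) compound incubation at 37C, beta-lactamase activity was detected with a FRET substrate by fluorescence.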

[4] = target: Estrogen receptor beta (Homo sapiens) (UniProt Q92731); assay: qHTS assay to identify small molecule antagonists of the estrogen receptor beta (ER-beta) signaling pathway (AID 1259378; active means well fitted inhibition curve with a large enough effect in the signal ratio in the repeat runs, not every such curve was filed as active; the % refers to the signal ratio)
Summary of the method: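 Antagonist mode: compounds added to beta-lactamase reporter HEK293T ER-beta-UAS cells stimulated with E2 (1nM final), 16 hr at 37C. LiveBLAzer B/G FRET substrate, 2 hours room temperature, fluorescence read-out.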

[5] = qHTS assay to identify small molecule agonists of the androgen receptor (AR) signaling pathway in the presence of an antagonist - cell viability counter screen (AID 1259379); further: nearly all actives have a fitted effect of over 25% in size; further: potency means the concentration at half of the fitted maximal effect
Summary of the method: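 Cytotoxicity counter-screen run in the same wells as the nilutamide-challenged (3.0 µM final) AR agonist assay in MDA-kb2 cells. Compounds tested at 15 concentrations for 16 h, 37 °C without CO2; CellTiter-Fluor fluorescence read.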

[6] = qHTS assay to identify small molecule agonists of the estrogen receptor beta (ER-beta) signaling pathway - cell viability counter screen (AID 1259380); further: nearly all actives have a fitted effect of over 30% in size
Summary of the method: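 Cell viability counter screen: CellTiter-Glo luminescence (30 min, room temperature) measured in the same wells as the beta-lactamase readout, after 16 hr compound exposure at 37C of ER-beta-bla HEK293T cells in 2% charcoal-stripped FBS medium.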

[7] = target: Androgen receptor (Homo sapiens) (UniProt P10275); assay: qHTS assay to identify small molecule agonists of the androgen receptor (AR) signaling pathway in the presence of an antagonist (AID 1259381; calls by dose curve; further: nearly all actives have a fitted effect of over 15% in size)
Sequence of Androgen receptor (Homo sapiens) (P10275 whole entry, looked up): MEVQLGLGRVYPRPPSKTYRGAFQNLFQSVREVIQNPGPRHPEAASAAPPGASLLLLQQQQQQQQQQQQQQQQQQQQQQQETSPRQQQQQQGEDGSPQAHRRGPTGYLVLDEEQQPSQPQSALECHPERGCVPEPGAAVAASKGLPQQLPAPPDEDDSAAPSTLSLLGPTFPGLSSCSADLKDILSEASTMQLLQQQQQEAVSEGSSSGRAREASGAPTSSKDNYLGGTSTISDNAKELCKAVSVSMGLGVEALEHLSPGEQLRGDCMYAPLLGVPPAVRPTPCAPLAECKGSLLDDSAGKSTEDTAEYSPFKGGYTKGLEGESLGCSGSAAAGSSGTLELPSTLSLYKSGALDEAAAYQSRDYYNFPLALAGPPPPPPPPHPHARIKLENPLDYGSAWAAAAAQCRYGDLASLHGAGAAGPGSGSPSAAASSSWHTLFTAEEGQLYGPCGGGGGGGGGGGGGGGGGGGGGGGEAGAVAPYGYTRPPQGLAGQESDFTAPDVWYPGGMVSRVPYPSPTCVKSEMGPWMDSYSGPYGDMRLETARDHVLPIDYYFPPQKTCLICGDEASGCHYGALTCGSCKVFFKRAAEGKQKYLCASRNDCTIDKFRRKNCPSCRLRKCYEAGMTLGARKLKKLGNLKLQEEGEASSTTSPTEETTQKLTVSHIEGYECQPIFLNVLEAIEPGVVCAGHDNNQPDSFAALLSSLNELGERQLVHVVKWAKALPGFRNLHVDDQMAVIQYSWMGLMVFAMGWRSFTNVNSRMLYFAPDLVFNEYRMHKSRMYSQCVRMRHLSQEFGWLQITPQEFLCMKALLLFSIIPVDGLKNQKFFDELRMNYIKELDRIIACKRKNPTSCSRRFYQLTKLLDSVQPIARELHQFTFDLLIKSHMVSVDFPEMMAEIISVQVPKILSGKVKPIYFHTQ
Summary of the method: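 Agonist-mode confirmation run against 3.0 uM final nilutamide: compounds titrated at 15 concentrations onto MDA-kb2 MMTV-luciferase reporter cells. Luminescence measured with ONE-Glo following 16 hr incubation, 37C, 0% CO2.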

[8] = qHTS assay to identify small molecule antagonists of the estrogen receptor beta (ER-beta) signaling pathway - cell viability counter screen (AID 1259382);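 further: HEK293T cells carrying ER-beta-UAS-bla reporter stimulated with estradiol; series mostly up to about 92 µM; nearly all actives have a fitted effect of over 55% in size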
Summary of the method: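 Cytotoxicity was measured in the same wells by CellTiter-Glo luminescence after 30 min at room temperature. Cells were ER-beta-bla HEK293T in charcoal-stripped serum, given compound together with 1 nM E2 and incubated 16 h at 37C.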

[9] = target: Estrogen receptor (Homo sapiens) (UniProt P03372); assay: qHTS assay to identify small molecule agonists of the estrogen receptor alpha (ER-alpha) signaling pathway in the presence of an antagonist (AID 1259383; calls by dose curve; further: top concentration of the series differs between compounds; nearly all actives have a fitted effect of over 15% in size)
Sequence of Estrogen receptor (Homo sapiens) (P03372 whole entry, looked up): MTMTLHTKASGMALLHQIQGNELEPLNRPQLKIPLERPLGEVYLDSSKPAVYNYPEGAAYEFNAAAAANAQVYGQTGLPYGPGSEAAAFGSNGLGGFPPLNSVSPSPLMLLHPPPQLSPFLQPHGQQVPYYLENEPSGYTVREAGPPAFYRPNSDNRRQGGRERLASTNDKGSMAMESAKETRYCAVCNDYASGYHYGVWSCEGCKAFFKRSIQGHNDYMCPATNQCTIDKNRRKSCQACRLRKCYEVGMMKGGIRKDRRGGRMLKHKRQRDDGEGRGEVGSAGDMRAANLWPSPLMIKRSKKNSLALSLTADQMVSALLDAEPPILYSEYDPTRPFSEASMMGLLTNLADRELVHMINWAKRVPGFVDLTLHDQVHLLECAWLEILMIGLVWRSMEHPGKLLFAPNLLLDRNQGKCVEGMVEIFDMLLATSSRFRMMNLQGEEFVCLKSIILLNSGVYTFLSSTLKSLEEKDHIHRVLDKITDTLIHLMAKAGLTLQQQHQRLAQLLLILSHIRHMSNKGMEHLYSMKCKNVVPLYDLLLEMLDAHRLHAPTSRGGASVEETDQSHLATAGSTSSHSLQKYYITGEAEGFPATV
Summary of the method: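 Agonist-mode confirmation run in the presence of 10.0nM (final) ICI-182,780 antagonist. The reporter was ERE-driven luciferase in VM7Luc4E2 cells, grown in charcoal-stripped serum. Cells were exposed to 15-concentration compound series for 22hr, then ONE-Glo luminescence was read.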

[10] = qHTS assay to identify small molecule agonists or antagonists of the thyroid stimulating hormone receptor (TSHR) signaling pathway - wild type cell line counter screen (AID 1259384; calls by dose curve)
Summary of the method: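 Counter screen in untransfected Hek293: compounds (15-point titration, triplicate) plus phosphodiesterase inhibitor Ro20-1724 added after 18 h plating; 30 min RT. Intracellular cAMP via competitive d2/cryptate immunoassay, 1 h incubation.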

[11] = target: Thyrotropin receptor (Homo sapiens) (UniProt P16473); assay: qHTS assay to identify small molecule antagonists of the thyroid stimulating hormone receptor (TSHR) signaling pathway (AID 1259385; calls by dose curve; further: nearly all actives have a fitted effect of over 20% in size)
Sequence of Thyrotropin receptor (Homo sapiens) (P16473 whole entry, looked up): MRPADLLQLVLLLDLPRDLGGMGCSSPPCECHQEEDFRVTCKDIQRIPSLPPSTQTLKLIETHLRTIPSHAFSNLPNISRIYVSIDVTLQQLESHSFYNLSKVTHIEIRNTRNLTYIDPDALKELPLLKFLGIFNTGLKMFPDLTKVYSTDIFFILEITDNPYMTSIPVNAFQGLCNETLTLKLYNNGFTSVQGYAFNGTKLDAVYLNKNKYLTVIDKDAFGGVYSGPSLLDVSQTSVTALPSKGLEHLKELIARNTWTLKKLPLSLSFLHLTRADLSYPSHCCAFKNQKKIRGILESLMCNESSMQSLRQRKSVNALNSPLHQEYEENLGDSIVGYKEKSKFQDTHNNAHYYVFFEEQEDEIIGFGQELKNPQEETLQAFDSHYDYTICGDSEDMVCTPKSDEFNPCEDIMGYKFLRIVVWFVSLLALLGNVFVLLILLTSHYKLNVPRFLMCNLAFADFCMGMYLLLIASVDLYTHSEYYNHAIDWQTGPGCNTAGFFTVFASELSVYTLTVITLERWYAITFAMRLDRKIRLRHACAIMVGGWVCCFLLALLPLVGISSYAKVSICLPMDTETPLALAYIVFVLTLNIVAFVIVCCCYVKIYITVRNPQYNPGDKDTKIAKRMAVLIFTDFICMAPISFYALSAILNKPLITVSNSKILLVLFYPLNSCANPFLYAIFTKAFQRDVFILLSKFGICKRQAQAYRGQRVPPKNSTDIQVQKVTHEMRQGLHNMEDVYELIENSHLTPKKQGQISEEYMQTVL
Summary of the method: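 Antagonist mode: compound-treated TSHR-expressing HEK293 cells were stimulated with 1.5 ng/mL TSH (final) in presence of Ro20-1724 for 30 min at RT. HTRF cAMP detection after 1 h; each compound tested at 15 concentrations, triplicate.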

[12] = qHTS assay to identify small molecule agonists of the estrogen receptor alpha (ER-alpha) signaling pathway in the presence of an antagonist - cell viability counter screen (AID 1259386); further: nearly all actives have a fitted effect of over 30% in size; further: potency means the concentration at half of the fitted maximal effect
Summary of the method: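 Compounds tested at 15 concentrations for 22 h at 37C alongside 10.0nM (final) ICI-182,780 antagonist, in VM7Luc4E2 cells grown in phenol red-free, charcoal-stripped medium. Viability read by CellTiter-Fluor fluorescence after 1 h reagent incubation.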

[13] = target: Progesterone receptor (Homo sapiens) (UniProt P06401); assay: qHTS assay to identify small molecule agonists of the progesterone receptor (PR) signaling pathway (AID 1346784; calls by dose curve; further: nearly all actives have a fitted effect of over 30% in size)
Sequence of Progesterone receptor (Homo sapiens) (P06401 whole entry, looked up): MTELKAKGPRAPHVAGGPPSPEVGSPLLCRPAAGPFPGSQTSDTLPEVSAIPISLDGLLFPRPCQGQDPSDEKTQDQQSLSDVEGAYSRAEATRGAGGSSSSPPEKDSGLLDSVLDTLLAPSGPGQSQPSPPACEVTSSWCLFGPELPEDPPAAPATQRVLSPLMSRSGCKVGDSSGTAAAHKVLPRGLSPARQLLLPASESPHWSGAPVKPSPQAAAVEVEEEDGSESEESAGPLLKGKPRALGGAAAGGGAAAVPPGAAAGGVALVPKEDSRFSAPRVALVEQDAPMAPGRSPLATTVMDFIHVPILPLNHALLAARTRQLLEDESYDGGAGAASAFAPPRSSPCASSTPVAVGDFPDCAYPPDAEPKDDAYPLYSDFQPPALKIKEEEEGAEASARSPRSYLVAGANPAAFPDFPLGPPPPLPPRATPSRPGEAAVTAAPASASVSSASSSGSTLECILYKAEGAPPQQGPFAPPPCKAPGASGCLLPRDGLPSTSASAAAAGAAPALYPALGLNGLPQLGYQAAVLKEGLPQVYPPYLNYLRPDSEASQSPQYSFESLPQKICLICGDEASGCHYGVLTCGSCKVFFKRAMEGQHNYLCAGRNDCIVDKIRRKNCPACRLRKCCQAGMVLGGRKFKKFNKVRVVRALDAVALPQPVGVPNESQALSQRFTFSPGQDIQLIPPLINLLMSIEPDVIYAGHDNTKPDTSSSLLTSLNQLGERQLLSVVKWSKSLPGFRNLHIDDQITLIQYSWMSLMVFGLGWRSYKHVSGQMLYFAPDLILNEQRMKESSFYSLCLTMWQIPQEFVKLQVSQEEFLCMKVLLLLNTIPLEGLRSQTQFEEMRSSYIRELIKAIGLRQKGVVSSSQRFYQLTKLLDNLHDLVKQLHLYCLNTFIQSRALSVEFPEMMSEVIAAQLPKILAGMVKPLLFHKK
Summary of the method: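 Seed PR-UAS-bla HEK 293T cells (2% charcoal-stripped FBS), incubate 6 hr at 37C; add compounds in DMSO, 16 hr at 37C; add LiveBLAzer B/G substrate, 2 hr RT; read fluorescence intensity.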

[14] = target: Progesterone receptor (Homo sapiens) (UniProt P06401); assay: qHTS assay to identify small molecule antagonists of the progesterone receptor (PR) signaling pathway (AID 1346795; active means well fitted inhibition curve with a large enough effect in the signal ratio in the repeat runs, not every such curve was filed as active; the % refers to the signal ratio)
Summary of the method: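 Screening used a GripTite HEK293T line with PR-responsive UAS-beta-lactamase. Cells were challenged with compound in the presence of 1 nM R5020 final for 16 hr at 37C; B/G FRET substrate, 2 hr room temperature, fluorescence.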

[15] = qHTS assay to identify small molecule antagonists of the progesterone receptor (PR) signaling pathway - cell viability counter screen (AID 1346798); further: series mostly up to about 92 µM; nearly all actives have a fitted effect of over 50% in size
Summary of the method: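 Measures cytotoxicity in parallel with the PR antagonist reporter read: HEK293T PR-UAS-bla cells get compound and R5020 for 16 hr, and remaining viable cells are quantified by CellTiter-Glo luminescence.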

[16] = qHTS assay to identify small molecule agonists of the progesterone receptor (PR) signaling pathway - cell viability counter screen (AID 1346799; calls by dose curve; further: nearly all actives have a fitted effect of over 45% in size)
Summary of the method: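 Using the same plates as the PR reporter screen, HEK293T PR-UAS-bla cells received compounds for 16 hr at 37C and were then lysed with CellTiter-Glo; luminescence was read 30 min later at room temperature.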

[17] = qHTS assay to identify small molecule antagonists of the TGF-beta/Smad signaling pathway - cell viability counter screen (AID 1346824); further: nearly all actives have a fitted effect of over 50% in size
Summary of the method: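 Cytotoxicity counter-screen run in the same wells as the beta-lactamase Smad reporter read: CellTiter-Glo luminescence after 30 min at room temperature. HEK 293T SBE-bla cells had 5 hr compound exposure at 37 C with TGF-beta1 (0.25 ng/mL stock).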

[18] = qHTS assay to identify small molecule agonists of the TGF-beta/Smad signaling pathway - cell viability counter screen (AID 1346829); further: top concentration of the series differs between compounds; nearly all actives have a fitted effect of over 45% in size
Summary of the method: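 Compound-treated SBE-bla HEK 293T cells (5 hr, 37 C) were assessed for viability with CellTiter-Glo in parallel with the reporter read.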

[19] = qHTS assay to identify small molecule antagonists of the sonic hedgehog signaling (Shh) pathway (AID 1259369; calls by dose curve; further: nearly all actives have a fitted effect of over 45% in size)
Summary of the method: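 Antagonist mode: compound added to 3T3 Gli1-Luc cells followed by conditioned-medium stimulation, 24 h at 37 C, 5% CO2. Inhibition taken as loss of Gli1-driven luciferase luminescence.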

Row | SMILES | Potency [1] | outcome [2] | Potency [3] | outcome [4] | Potency [5] | outcome [6] | outcome [7] | outcome [8] | outcome [9] | outcome [10] | outcome [11] | Potency [12] | Potency [13] | Potency [14] | Potency [15] | Potency [16] | outcome [17] | outcome [18] | Potency [19]
1 | Nc1cc(C(=O)O)ccc1Cl | inactive | inactive | inactive | inactive | inactive | inactive | inactive | inactive | inactive | inactive | inactive | inactive | inactive | inactive | inactive | inactive | inactive | inactive | –
2 | Cc1cc(C)cc([N+](=O)[O-])c1 | inactive | inactive | – | – | inactive | inactive | – | inactive | inactive | inactive | inactive | inactive | inactive | inactive | – | inactive | inactive | inactive | inactive
3 | CCC(C)(CCC(C)C)C(=O)[O-].CCC(C)(CCC(C)C)C(=O)[O-].[Zn+2] (centres undefined) | inactive | inactive | – | – | inactive | inactive | – | inactive | – | – | – | inactive | inactive | inactive | inactive | inactive | – | inactive | –
4 | Cc1ccccc1OCC1CO1 (centres undefined) | inactive | inactive | inactive | inactive | inactive | inactive | – | inactive | inactive | – | – | inactive | inactive | inactive | inactive | inactive | inactive | inactive | inactive
5 | C=CCOC(=O)c1ccc(C(=O)OCC=C)c(C(=O)OCC=C)c1 | inactive | inactive | inactive | – | – | inactive | – | inactive | inactive | inactive | – | inactive | inactive | – | inactive | inactive | inactive | inactive | –
6 | COc1cc(C=O)ccc1OC(=O)C(C)C | inactive | inactive | – | – | inactive | inactive | – | inactive | – | inactive | inactive | – | inactive | inactive | inactive | inactive | inactive | inactive | inactive
7 | CCCCC(CC)COC(=O)c1ccccc1 (centres undefined) | inactive | inactive | inactive | inactive | – | – | – | inactive | inactive | inactive | inactive | – | inactive | inactive | inactive | inactive | inactive | inactive | inactive
8 | Cc1nc(C)nc(N2C[C@@H](C)N(c3ccnc([C@@H](C)O)n3)[C@@H](C)C2)n1 | inactive | inactive | – | – | inactive | – | – | inactive | inactive | inactive | inactive | inactive | inactive | – | inactive | inactive | inactive | inactive | inactive
9 | C=C(C)C(=O)OC | inactive | inactive | – | – | inactive | inactive | – | inactive | – | inactive | inactive | inactive | inactive | inactive | inactive | inactive | inactive | inactive | inactive
10 | CC(C)COC(=O)/C=C/c1ccccc1 | inactive | inactive | inactive | inactive | inactive | inactive | – | inactive | inactive | inactive | inactive | – | inactive | inactive | – | inactive | inactive | inactive | inactive
11 | C/C=C(\C)C(=O)OCC/C=C\CC | inactive | inactive | inactive | – | inactive | inactive | – | inactive | – | inactive | inactive | – | inactive | inactive | inactive | inactive | inactive | inactive | inactive
12 | C=CCOc1cc(Cl)ccc1C(=O)NCCN(CC)CC | inactive | inactive | inactive | – | inactive | inactive | – | inactive | – | inactive | inactive | inactive | inactive | inactive | inactive | inactive | inactive | inactive | inactive
13 | CCNC(=O)/C=C/c1cccc(Br)c1 | inactive | inactive | inactive | inactive | inactive | – | inactive | inactive | – | inactive | inactive | – | inactive | inactive | inactive | inactive | inactive | inactive | inactive
14 | CC(C)COC(=O)CC(C(=O)OCC(C)C)S(=O)(=O)O (centres undefined) | inactive | inactive | inactive | inactive | inactive | – | – | inactive | inactive | – | – | inactive | inactive | inactive | inactive | inactive | inactive | inactive | inactive
15 | CC(=O)Nc1ncc([N+](=O)[O-])s1 | inactive | inactive | – | – | inactive | inactive | – | inactive | inactive | inactive | inactive | – | inactive | inactive | inactive | inactive | inactive | inactive | –
16 | CCN1CN(CC)CN(CC)C1 | inactive | inactive | inactive | inactive | inactive | inactive | – | inactive | inactive | inactive | inactive | inactive | inactive | inactive | – | inactive | inactive | inactive | –
17 | CCCCCC(=O)OCC | inactive | inactive | inactive | inactive | – | inactive | – | inactive | inactive | inactive | inactive | inactive | inactive | inactive | inactive | inactive | inactive | inactive | inactive
18 | CC1=CC[C@H](CC=O)C1(C)C | inactive | inactive | inactive | inactive | inactive | inactive | – | inactive | inactive | inactive | inactive | inactive | inactive | inactive | – | inactive | inactive | inactive | inactive
19 | CC1=NN(c2ccc(S(=O)(=O)O)cc2)C(=O)C1N=Nc1ccccc1 (centres undefined) | – | inactive | – | – | 30.6 µM (active) | – | – | inactive | inactive | – | – | 30.6 µM (active) | inactive | inactive | inactive | inactive | inactive | inactive | inactive
20 | COc1ccc(OC)c(NC(=O)CC(C)=O)c1 | inactive | inactive | inactive | – | inactive | – | – | inactive | – | inactive | inactive | inactive | inactive | inactive | – | inactive | inactive | inactive | inactive
21 | C1=CCC(c2ccccc2)CC1 (centres undefined) | inactive | inactive | inactive | inactive | inactive | inactive | – | inactive | – | inactive | inactive | inactive | inactive | inactive | – | inactive | inactive | inactive | inactive
22 | CO/N=C(/C(=O)N[C@@H]1C(=O)N2C(C(=O)O)=C(Cn3nnc(C)n3)CS[C@H]12)c1csc(N)n1 | inactive | inactive | inactive | inactive | – | inactive | – | inactive | – | inactive | inactive | – | inactive | inactive | – | inactive | inactive | inactive | inactive

Reference: PubChem BioAssay (Tox21)
